Molecules are shown by their SMILES. The whole screen tested about 10,000 compounds, of which about 5,600 (56%) were called active. So high a share suggests a set chosen from earlier hits. These entries were drawn from the full list. A number with no mark means an inactive call. No stated cut-off is given here; in the data, active means inhibition above about 40%; inactive means the rest.

The target in this test is Protein Mdm4 (Homo sapiens) + E3 ubiquitin-protein ligase Mdm2 (Homo sapiens) (UniProt O15151+Q00987). Put plainly: inhibition of human Mdm2/MdmX pairing – luminescence, single concentration, confirmation (AID 489028). The note with it: Mdm2-MdmX binding, luminescent assay; at 8 µM; active compounds read high.
Chain of Protein Mdm4 (Homo sapiens) + E3 ubiquitin-protein ligase Mdm2 (Homo sapiens) (O15151 whole entry, looked up): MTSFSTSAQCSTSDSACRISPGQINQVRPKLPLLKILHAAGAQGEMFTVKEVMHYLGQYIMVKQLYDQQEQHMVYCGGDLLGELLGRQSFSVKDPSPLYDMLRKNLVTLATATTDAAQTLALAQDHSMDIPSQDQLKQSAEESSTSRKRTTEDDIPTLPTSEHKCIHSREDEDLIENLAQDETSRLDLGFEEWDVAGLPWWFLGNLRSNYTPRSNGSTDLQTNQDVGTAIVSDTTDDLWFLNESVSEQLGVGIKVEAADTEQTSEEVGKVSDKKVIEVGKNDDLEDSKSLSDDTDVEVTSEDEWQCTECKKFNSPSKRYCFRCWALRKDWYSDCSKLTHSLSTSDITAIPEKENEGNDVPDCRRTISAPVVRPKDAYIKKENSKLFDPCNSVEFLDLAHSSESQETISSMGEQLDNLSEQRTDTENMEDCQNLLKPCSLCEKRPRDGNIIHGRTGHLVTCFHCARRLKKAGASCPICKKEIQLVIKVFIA
Chain of Protein Mdm4 (Homo sapiens) + E3 ubiquitin-protein ligase Mdm2 (Homo sapiens) (Q00987 whole entry, looked up): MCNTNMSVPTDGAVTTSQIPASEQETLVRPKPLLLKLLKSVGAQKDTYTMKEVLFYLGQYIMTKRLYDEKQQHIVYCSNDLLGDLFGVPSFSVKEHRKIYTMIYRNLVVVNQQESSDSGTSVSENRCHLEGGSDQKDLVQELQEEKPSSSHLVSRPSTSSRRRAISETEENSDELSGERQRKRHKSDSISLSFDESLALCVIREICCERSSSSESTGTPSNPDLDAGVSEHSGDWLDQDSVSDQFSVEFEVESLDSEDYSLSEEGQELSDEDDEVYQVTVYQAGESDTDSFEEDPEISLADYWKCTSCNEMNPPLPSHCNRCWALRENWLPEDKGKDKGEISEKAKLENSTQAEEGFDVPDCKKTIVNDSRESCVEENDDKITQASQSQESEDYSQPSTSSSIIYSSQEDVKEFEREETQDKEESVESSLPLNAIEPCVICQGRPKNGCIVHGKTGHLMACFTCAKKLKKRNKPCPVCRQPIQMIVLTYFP
On to `CCCCCCCCCCOC(=O)Cn1c(COc2ccc(C)cc2)[n+](C)c2ccccc21`, for which the inhibition was 74.3% (active). As for `O=C(Oc1c(-c2ccco2)oc2ccccc2c1=O)c1cccnc1`, the inhibition is 37.6%. With `CC1CCCCC1NC(=O)/C(C#N)=C/C=C/c1ccccc1[N+](=O)[O-]` (stereo not given) the figure was 93% (active); with `Cc1nc2ccccc2nc1N/N=C/c1ccc(O)cc1O`, 61.6% (active). As to `O=c1[nH]c(CCl)nc2cc(-c3ccc(Cl)cc3)sc12`, the inhibition is 7.45%. With `CC1CCN(C(=O)c2ccc(S(=O)(=O)Cc3cc(F)ccc3F)c([N+](=O)[O-])c2)CC1`, the inhibition was 64% (active).

In the case of `CCOC(=O)CC1C(=O)NCCN1c1nc2c(C)cccn2c(=O)c1/C=C1\SC(=S)N(C(C)CC)C1=O` (stereo not given), the inhibition was 61.7% (active). For `O=C(/C(=C/c1cccc(Cl)c1)c1nc2ccccc2[nH]1)c1ccccc1`, the inhibition is 43.5% (active). As to `Cc1nnc(N/N=C/c2ccccn2)[nH]c1=O`, the inhibition was 86.6% (active). With `CCc1ccc2c(c1)C1(NN=C(c3ccccc3)S1)C(=O)N2` (stereo not given) the figure was 53.1% (active); with `O=C(Nc1ccc(C(=O)N2CCOCC2)cc1)Nc1cccc(C(F)(F)F)c1`, 70.3% (active). Consider `O=C(Nc1ccc2ccccc2c1)Nc1ccc2snnc2c1`, for which the inhibition is 47.5% (active). Regarding `OCCNc1nc(Nc2ccc(Cl)c(Cl)c2)nc2ccccc12`, the inhibition is 69.5% (active). With `COc1ccc2nc(Nc3nc4ccc(NC(C)=O)cc4s3)sc2c1`, the inhibition is 35.2%. On to `C/C(=N\N=C(N)N)c1ccc(Cl)cc1`, for which the inhibition was 23%.

Take `CS(=O)(=O)N(CC(O)Cn1c2ccccc2c2ccccc21)c1cccc2ccccc12` (stereo not given): the inhibition was 15.5%.

With `CCN1/C(=C\c2ccc3ccccc3[n+]2CC)Sc2cc(C)ccc21`, the inhibition is 78.1% (active). Turning to `CCc1nc2sc3c(Cl)ncnc3c2c2c1CCCC2`, the inhibition was 14.9%. For the compound `CCNC(=O)c1c(O)c2cccc3c2n(c1=O)CC3`, the inhibition was 75.1% (active). For the compound `O=C(CSc1cccc2cccnc12)N/N=C/c1cccnc1`, the inhibition is 45% (active).

As to `Cc1cccc2sc(N(CCCN(C)C)C(=O)CCS(=O)(=O)c3ccccc3)nc12`, the inhibition was 52% (active). For the compound `CCCCCCSc1ccc([C@@H]2[C@@H]3C(=O)N(CC)C(=O)[C@@H]3[C@]3(C(=O)OC)CCCCN23)cc1OC`, the inhibition was 21.6%. The result for `COc1ccc(OC)c(C2C3=C(N=c4s/c(=C\c5cccc(O)c5)c(=O)n42)c2ccccc2CC3)c1` (stereo not given) reads 28.1%; that for `O=C(Nc1ccncc1)c1c(F)cccc1F`, 61.9% (active).

Take `Cc1ccc(Oc2nc(-c3ccccn3)nc3ccccc23)cc1`: the inhibition is 3.9%.

With `COC(=O)Cc1[nH]n(-c2nc3ccccc3s2)c(=O)c1C(C)=Nc1ccc(OC)cc1`, the inhibition is 89.3% (active).

On to `C=C(C)C(=O)O[C@H]1C/C(C)=C\C(=O)/C=C(\C)[C@H](O)[C@@H]2OC(=O)C(=C)[C@@H]21`, for which the inhibition is 56.6% (active). For the compound `O=c1oc2ccccc2cc1-c1cn(-c2ccccc2)c(=S)[nH]1`, the inhibition was 96.2% (active). As for `CCN(CCCNC(=O)CSc1cc(=O)n(C)c2cc(Cl)ccc12)Cc1ccccc1`, the inhibition is 19.6%. The result for `O=C(/C=C/c1ccc(Cl)c([N+](=O)[O-])c1)c1cccnc1` reads 66.7% (active); that for `COC(=O)c1c(NC(=O)COc2ccc(Cl)cc2Cl)sc2c1CC(C)(C)NC2(C)C`, 73.6% (active). As for `COc1ccc(-c2nc(-c3ccccc3)no2)c(OC)c1`, the inhibition was 50.4% (active). With `Cn1cc(/C=C/c2nc3ccccc3c(=O)n2-c2cccc([N+](=O)[O-])c2)c2ccccc21` the figure was 40.4% (active). `CCOC(=O)Nc1ccc2c(c1)N(C(=O)CCCl)c1ccccc1[S@]2=O`: the inhibition was 41.2% (active). Regarding `CC(=O)Nc1ccc(S(=O)(=O)Nc2ccc(N3CCCCC3)cc2)cc1`, the inhibition was 3.05%. `COCCCNc1nc2c(-c3cccc(C)c3)nnn2c2ccc(Cl)cc12`: the inhibition is 67% (active). The result for `COc1cc(C(=O)NCc2nnc(SCC(=O)Nc3nc4ccc(C)cc4s3)o2)cc(OC)c1OC` reads -0.1%; that for `COc1ccc(C(C(=O)NC2CCCCC2)N(C(=O)CCl)c2ccccc2Cl)cc1` (stereo not given), 100% (active).

In the case of `FC(F)(F)c1nnc2c3ccccc3c(Cl)nn12`, the inhibition was 47% (active). `O=C(Nc1cccc(-c2cccc(Cl)c2)c1)C1CCN(C2CCC2)CC1`: the inhibition is 31.5%. For `CCOC(=O)/C=c1\s/c(=C\c2ccc(C#N)cc2)c(=O)n1CC(=O)Nc1cccc(C)c1C`, the inhibition was 8.85%.

With `CC(C)c1ccccc1OCC(O)CN(CC(O)COc1cccc2ccccc12)C(C)C` (stereo not given), the inhibition was 29.8%. Turning to `Cc1nn(-c2ccccc2)c2sc(C(=O)N(Cc3ccco3)C(C)C(=O)NC(C)(C)C)cc12` (stereo not given), the inhibition is 12.8%. With `O=C(N/N=C\c1cc2c(cc1Cl)OCO2)c1ccc(Br)s1` the figure was 57.1% (active); with `Cc1ccnc(NC(=O)C2CCN(S(=O)(=O)c3c(C)c(C)cc(C)c3C)CC2)c1`, 69.8% (active).

Consider `O=C(c1ccc(Cl)cc1)N1N=C(c2ccccn2)CC1(O)C(F)(F)F` (stereo not given), for which the inhibition is 15.9%. With `Cc1ccc(-c2nc3ccccc3[nH]2)cc1NC(=O)c1sc2ccccc2c1Cl`, the inhibition was 57.4% (active). Turning to `CC(Nc1nc(C(F)(F)F)nc2ccccc12)c1cccs1` (stereo not given), the inhibition was 50.4% (active). Consider `CCCCCCc1cc2cc(-c3nnc(-c4ccccc4)o3)c(=O)oc2cc1O`, for which the inhibition is 0.95%.

On to `COc1ccccc1N1CCN(c2ncnc3sc(C)c(-c4ccccc4)c23)CC1`, for which the inhibition is 25.6%.

Turning to `COc1ccc(-c2cc(C(=O)N(C)CC(=O)Nc3ccccc3Cl)c3ccccc3n2)cc1OC`, the inhibition is 49.2% (active). In the case of `Cc1cccc(-n2c(C)cc(/C=N\NC(=O)c3cccs3)c2C)c1`, the inhibition is 40.1% (active). Turning to `O=C1Nc2cc(C(=O)N3CCC(N4CCCCC4)CC3)ccc2S/C1=C\c1ccccc1`, the inhibition is 27.8%. On to `COC(=O)C1=C(Nc2ccc(C)cc2)C=C(C)C(C(=O)OC)C1c1ccc(F)cc1` (stereo not given), for which the inhibition was 53.5% (active). With `Cn1c(=O)n(C)c2cc(C(=O)Nc3ccc4c(c3)OCO4)ccc21` the figure was 47.6% (active). With `CCCCNc1c(-c2cccc(Sc3ccc(OC)cc3)c2)nc2ccccn12` the figure was -9.4%. With `COc1ccc(CN2CN(C(C)C)CSC2=S)cc1`, the inhibition was -10.1%. With `Cc1c(C(=O)Nc2cccc(Cl)c2)cn2c(nc3ccccc32)c1C#N`, the inhibition was 9.95%.

Regarding `COc1cc([N+](=O)[O-])ccc1NC(=O)COC(=O)CCOc1ccc(C)cc1`, the inhibition is 21.9%. Take `CCCCCCCCCCOC(=O)Cn1c(COc2cccc(OC)c2)[n+](C)c2ccccc21`: the inhibition is 53% (active).

For the origin of these results see PubChem BioAssay AID489028 (Sanford-Burnham Center for Chemical Genomics, 2010).
